# Experimental data from PubChem BioAssay AID1159580 (chemical genetic matrix, 2015).
# “And” between values parts separate entries of the source, which are not always exact repeats. Identical values can stand only once. The whole screen tested about 5,500 compounds, of which about 2,000 (36%) were called active. About 18% were inconclusive and are not listed. No stated cut-off is given here; in the data, active means normalized growth mostly below about 0.91 (no sharp cut-off); inconclusive means no clear call, values can overlap the other calls; inactive means mostly above about 0.92. This is one part of the list.
# Experiment: chemical genetic growth profiling, strain panel (AID 1159580);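 further: tested at 20 µM; growth read once vehicle control cultures reached saturation at 30 °C; 1 = growth at the plate median or of vehicle wells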
# Settings: S. cerevisiae deletion strains, growth OD
structure (smiles),measurement,setting,value
O=[N+]([O-])c1ccc(O)c([N+](=O)[O-])c1,normalized growth,"locus YAL013W, strain DEP1, stronger effect = lower value",0.837 (active)
same,normalized growth,"locus YAL021C, strain ccr4, stronger effect = lower value",0.869 (active)
same,normalized growth,"locus YAL026C, strain drs2, stronger effect = lower value",0.776 (active)
same,normalized growth,"locus YAL030W, strain snc1, stronger effect = lower value",0.812 (active)
same,normalized growth,"locus YBL061C, strain skt5, stronger effect = lower value",0.832 (active)
same,normalized growth,"locus YBR009C, strain hhf1, stronger effect = lower value",0.823 (active)
same,normalized growth,"locus YBR021W, strain FUR4, stronger effect = lower value",0.647 (active)
same,normalized growth,"locus YBR023C, strain chs3, stronger effect = lower value",0.88 (active)
same,normalized growth,"locus YBR171W, strain sec66, stronger effect = lower value",0.799 (active)
same,normalized growth,"locus YBR229C, strain ROT2, stronger effect = lower value",0.839 (active)
same,normalized growth,"locus YBR231C, strain swc5, stronger effect = lower value",0.851 (active)
same,normalized growth,"locus YBR279W, strain paf1, stronger effect = lower value",0.817 (active)
same,normalized growth,"locus YCL011C, strain gbp2, stronger effect = lower value",0.807 (active)
same,normalized growth,"locus YCL016C, strain dcc1, stronger effect = lower value",0.873 (active)
same,normalized growth,"locus YCL029C, strain bik1, stronger effect = lower value",0.693 (active)
same,normalized growth,"locus YCL069W, strain vba3, stronger effect = lower value",0.775 (active)
same,normalized growth,"locus YCR088W, strain abp1, stronger effect = lower value",0.775 (active)
same,normalized growth,"locus YDL005C, strain med2, stronger effect = lower value",0.875 (active)
same,normalized growth,"locus YDL035C, strain GPR1, stronger effect = lower value",0.871 (inactive)
same,normalized growth,"locus YDL040C, strain nat1, stronger effect = lower value",0.848 (active)
same,normalized growth,"locus YDL074C, strain BRE1, stronger effect = lower value",0.824 (inactive)
same,normalized growth,"locus YDL101C, strain DUN1, stronger effect = lower value",0.877 (active)
same,normalized growth,"locus YDL134C, strain PPH21, stronger effect = lower value",0.796 (active)
same,normalized growth,"locus YDL185W, strain tfp1, stronger effect = lower value",0.109 (active)
same,normalized growth,"locus YDL192W, strain arf1, stronger effect = lower value",0.759 (active)
same,normalized growth,"locus YDR001C, strain nth1, stronger effect = lower value",0.766 (active)
same,normalized growth,"locus YDR069C, strain doa4, stronger effect = lower value",0.936 (inactive)
same,normalized growth,"locus YDR101C, strain arx1, stronger effect = lower value",0.686 (active)
same,normalized growth,"locus YDR137W, strain rgp1, stronger effect = lower value",0.915 (inactive)
same,normalized growth,"locus YDR150W, strain NUM1, stronger effect = lower value",0.788 (active)
same,normalized growth,"locus YDR159W, strain sac3, stronger effect = lower value",0.677 (active)
same,normalized growth,"locus YDR162C, strain NBP2, stronger effect = lower value",0.785 (active)
same,normalized growth,"locus YDR195W, strain ref2",0.927 (inactive)
same,normalized growth,"locus YDR297W, strain sur2, stronger effect = lower value",0.826 (active)
same,normalized growth,"locus YDR318W, strain mcm21, stronger effect = lower value",0.727 (active)
same,normalized growth,"locus YDR334W, strain swr1, stronger effect = lower value",0.742 (active)
same,normalized growth,"locus YDR335W, strain msn5, stronger effect = lower value",0.798 (active)
same,normalized growth,"locus YDR388W, stronger effect = lower value",0.694 (active)
same,normalized growth,"locus YDR392W, strain spt3, stronger effect = lower value",0.674 (active)
same,normalized growth,"locus YDR502C, strain sam2, stronger effect = lower value",0.735 (active)
same,normalized growth,"locus YEL003W, strain gim4, stronger effect = lower value",0.829 (active)
same,normalized growth,"locus YEL037C, strain rad23, stronger effect = lower value",0.797 (active)
same,normalized growth,"locus YEL061C, strain CIN8 (second series), stronger effect = lower value",0.794 (active)
same,normalized growth,"locus YEL061C, strain CIN8, stronger effect = lower value",0.817 (active)
same,normalized growth,"locus YER015W, strain faa2, stronger effect = lower value",0.795 (active)
same,normalized growth,"locus YER016W, strain bim1, stronger effect = lower value",0.89 (active)
same,normalized growth,"locus YER110C, stronger effect = lower value",0.64 (active)
same,normalized growth,"locus YER111C, strain swi4, stronger effect = lower value",0.79 (active)
same,normalized growth,"locus YER155C, strain BEM2 (second series), stronger effect = lower value",0.615 (active)
same,normalized growth,"locus YER155C, strain BEM2, stronger effect = lower value",0.63 (active)
same,normalized growth,"locus YER167W, strain BCK2, stronger effect = lower value",0.76 (active)
same,normalized growth,"locus YFR010W, strain ubp6, stronger effect = lower value",0.861 (active)
same,normalized growth,"locus YGL078C, strain dbp3, stronger effect = lower value",0.252 (active)
same,normalized growth,"locus YGL086W, strain mad1, stronger effect = lower value",0.779 (active)
same,normalized growth,"locus YGL167C, strain pmr1, stronger effect = lower value",0.84 (active)
same,normalized growth,"locus YGL173C, strain kem1, stronger effect = lower value",0.822 (active)
same,normalized growth,"locus YGL227W, strain vid30, stronger effect = lower value",0.743 (active)
same,normalized growth,"locus YGL240W, strain doc1, stronger effect = lower value",0.739 (active)
same,normalized growth,"locus YGL248W, strain PDE1, stronger effect = lower value",0.81 (active)
same,normalized growth,"locus YGL253W, strain hxk2, stronger effect = lower value",0.717 (active)
same,normalized growth,"locus YGR078C, strain PAC10, stronger effect = lower value",0.789 (active)
same,normalized growth,"locus YGR135W, strain pre9, stronger effect = lower value",0.76 (active)
same,normalized growth,"locus YGR229C, strain SMI1, stronger effect = lower value",0.81 (inactive)
same,normalized growth,"locus YGR252W, strain gcn5, stronger effect = lower value",0.709 (active)
same,normalized growth,"locus YHR013C, strain ard1, stronger effect = lower value",0.981 (inactive)
same,normalized growth,"locus YHR027C, strain rpn1, stronger effect = lower value",0.814 (active)
same,normalized growth,"locus YHR079C, strain IRE1 (second series), stronger effect = lower value",0.665 (active)
same,normalized growth,"locus YHR079C, strain IRE1, stronger effect = lower value",0.254 (active)
same,normalized growth,"locus YHR094C, strain hxt1, stronger effect = lower value",0.681 (active)
same,normalized growth,"locus YHR129C, strain ARP1, stronger effect = lower value",0.738 (active)
same,normalized growth,"locus YHR142W, strain chs7, stronger effect = lower value",0.792 (active)
same,normalized growth,"locus YHR200W, strain rpn10, stronger effect = lower value",0.736 (active)
same,normalized growth,"locus YIL066C, strain RNR3, stronger effect = lower value",0.794 (active)
same,normalized growth,"locus YIL073C, strain SPO22, stronger effect = lower value",0.986 (inactive)
same,normalized growth,"locus YIL125W, strain kgd1, stronger effect = lower value",0.211 (active)
same,normalized growth,"locus YIR030C, strain dcg1, stronger effect = lower value",0.694 (active)
same,normalized growth,"locus YJL092W, strain hpr5, stronger effect = lower value",0.759 (active)
same,normalized growth,"locus YJL095W, strain BCK1 (second series), stronger effect = lower value",0.834 (active)
same,normalized growth,"locus YJL095W, strain BCK1, stronger effect = lower value",0.801 (inactive) and 0.3 (active)
same,normalized growth,"locus YJL115W, strain asf1, stronger effect = lower value",0.757 (active)
same,normalized growth,"locus YJL129C, strain trk1, stronger effect = lower value",0.694 (active)
same,normalized growth,"locus YJL134W, strain LCB3, stronger effect = lower value",0.777 (active)
same,normalized growth,"locus YJL154C, strain vps35, stronger effect = lower value",0.773 (active)
same,normalized growth,"locus YJL164C, strain tpk1, stronger effect = lower value",0.863 (active)
same,normalized growth,"locus YJL166W, strain qcr8, stronger effect = lower value",0.85 (active)
same,normalized growth,"locus YJL168C, strain set2, stronger effect = lower value",0.719 (active)
same,normalized growth,"locus YJL187C, strain SWE1 (second series), stronger effect = lower value",0.825 (active)
same,normalized growth,"locus YJL187C, strain SWE1, stronger effect = lower value",0.842 (active)
same,normalized growth,"locus YJR043C, strain POL32, stronger effect = lower value",0.892 (inactive)
same,normalized growth,"locus YJR066W, strain TOR1, stronger effect = lower value",0.254 (active)
same,normalized growth,"locus YJR075W, strain HOC1, stronger effect = lower value",0.824 (active)
